This passage reports outcome results from PubChem BioAssay AID651642 (Sanford-Burnham Center for Chemical Genomics, 2012).

Activity calls are given as the source filed them.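 Rule for the calls: active = average half-effect concentration of 10 µM or less in every one of the four cell panels; inactive = the rest.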

The assay concerns HL-1. Briefly: protection of cardiomyocytes from stress damage, SAR follow-up, cell-based, panel, H9c2 and HL-1, H2O2, 2-deoxyglucose, ATP luminescence (AID 651642). As to conditions: H9c2/HL-1 cardiomyocyte 2-deoxyglucose damage, mean of runs, with 2-deoxyglucose.
As to `COc1cc(-c2cc(C(=O)Nc3cccc(C(C)=O)c3)c3cc(F)ccc3n2)cc(OC)c1OC`, the result was inactive.
The value for `COc1ccc2c(c1OC)C(=O)N1c3ccccc3C(=O)N(Cc3ccccc3Br)C21` (centres undefined) was “inactive”; that for `COc1ccc2c(c1OC)C(=O)N1c3ccccc3C(=O)N(Cc3ccncc3)C21` (centres undefined) was “inactive”.
The value for `CCOC(=O)c1cccc(NC(=O)c2cc(-c3cc(OC)c(OC)c(OC)c3)nc3ccc(C)cc23)c1` was “inactive”; that for `COc1ccc2c(c1OC)C(=O)N1c3ccccc3C(=O)N(Cc3ccccc3Cl)C21` (centres undefined) was “active”.
Then `COc1ccc2nc(-c3cc(OC)c(OC)c(OC)c3)cc(C(=O)Nc3cccc(C(C)=O)c3)c2c1`, with “inactive”.
As for `CCOC(=O)c1cccc(NC(=O)CNC(=O)c2cc(-c3cc(OC)c(OC)c(OC)c3)nc3ccc(F)cc23)c1`, the compound was classed as active.
The value for `COc1ccc2c(c1OC)C(=O)N1c3ccccc3C(=O)N(Cc3cccc(Br)c3)C21` (centres undefined) was “active”; that for `COc1ccc2nc(-c3cc(OC)c(OC)c(OC)c3)cc(C(=O)NCC(=O)Nc3ccc(C(C)=O)cc3)c2c1` was “active”; that for `COC(=O)CNC(=O)c1cccc(NC(=O)c2cc(-c3cc(OC)c(OC)c(OC)c3)nc3ccccc23)c1` was “active”.
The value for `COc1cc(-c2cc(C(=O)NCC(=O)Nc3ccc(C(C)=O)cc3)c3cc(F)ccc3n2)cc(OC)c1OC` was “inactive”.
Then `COc1ccc2c(c1OC)C(=O)N1c3ccccc3C(=O)N(Cc3ccc(C)cc3)C21` (centres undefined), with “inactive”; and `CCOC(=O)c1cccc(NC(=O)c2cc(-c3cc(OC)c(OC)c(OC)c3)nc3c(Cl)cccc23)c1`, with “inactive”; and `CCNC(=O)c1cccc(NC(=O)c2cc(-c3cc(OC)c(OC)c(OC)c3)nc3ccccc23)c1`, with “active”.
